# Experimental data taken from ChEMBL document CHEMBL4513216, “Probing the Open Global Health Chemical Diversity Library for Multistage-Active Starting Points for Next-Generation Antimalarials” (ACS Infect Dis, 2020).
# Hit rate of the full screen: of about 69,000 compounds, about 8,600 (12%) showed an effect of 50% or more. The list comes from a sample in which strong results are over-represented; it also holds similar structures and randomly drawn compounds.
# Tested on: Plasmodium berghei
# Experiment: Screen against P. berghei liver stage (PbLuc), transformed with Luciferase, at 10uM
# Assay type: functional, HepG2
# Details: tested at 10 uM
row,Structure (SMILES),INHIBITION
1,CCc1cc(CNC(=O)N2CCC(Cc3cnn(C)c3)C2)on1 (configuration not stated),3.1%
2,CCCN1CCCC(O)(c2nc(C)c(COc3ccccc3)s2)CC1 (configuration not stated),27.6%
3,COc1cccc(-c2n[nH]cc2CNC2CCN(C3CC3)CC2)c1,3.46%
4,Cc1ccccc1C(=O)NC1CCN(c2cnn(C)c2)C1=O (configuration not stated),11.7%
5,CCN(C)C(=O)NCC1(CN2CCOCC2)CCCCC1,5.76%
6,CCc1ccc(C2CC(=O)Nc3cc(OC)c(NS(C)(=O)=O)cc32)o1 (configuration not stated),61.5%
7,COc1c(CNCCc2c[nH]c3cc(F)ccc23)c(C(C)C)nn1C,44.2%
8,COc1ccc2cc(C(=O)NCCNc3ccc(C)nn3)[nH]c2c1,-17.7%
9,CC1CN(c2cc(CNCc3cccc4c3OCCO4)ccn2)CCO1 (configuration not stated),-26.2%
10,CCCc1nc(C)cc(NCc2ccc(S(N)(=O)=O)cc2)n1,18.5%
11,CN(C)c1ncnc2c1CCN(CC1CCCC1)CC2,38.1%
12,Cc1ccc(CN(C)C(C(=O)O)c2ccc3c(c2)OCO3)o1 (configuration not stated),8.51%
13,O=C1[C@H]2CN(Cc3ccc(F)cc3)C[C@H]2CN1c1ccsc1,22.9%
14,CCC(CC)c1nnc(NC(=O)NC(C)Cn2cccn2)s1 (configuration not stated),27.4%
15,Cc1ccc(N2CCOCC3(CCCN(c4ncc(F)cn4)C3)C2)nn1 (configuration not stated),14.6%
16,CC(C)CN1CCN(C(=O)c2[nH]nnc2Nc2ccccc2F)CC1,64%
17,CC(C)(O)CN1CCN(C(=O)c2ccc(Cl)c3cccnc23)CC1,36.9%
18,CN(C)Cc1cn2c(n1)CN(C(=O)Cc1ccsc1)CC2,-15.6%
19,Cc1cc(C)c(C(=O)N2CCOCC2c2c(C)nn(C)c2C)o1 (configuration not stated),-79.1%
20,Cc1cc(-c2cnc(NC3CC3)nc2-c2ccoc2C)on1,58.1%
21,CCN1CCN(CCNC(=O)c2sc(C)nc2C)CC1,1.75%
22,O=C1CC[C@H]2[C@H](CCN2C(=O)C2CCOCC2)N1Cc1ccncc1,7.11%
23,COc1ccc(C(C)NCc2cscn2)cc1Cn1cccn1 (configuration not stated),41.4%

row,Structure (SMILES),INHIBITION
1,Cc1cc(C)c(CNC(=O)N2CCN(c3ccccn3)CC2)c(=O)[nH]1,9.4%
2,O=C1COC2(CCN(Cc3cccs3)CC2)CN1c1ccccc1,26.8%
3,Cc1cnn(C2CCCN(C(=O)c3ccc(C(N)=O)cn3)C2)c1 (configuration not stated),44.3%
4,CNc1ncc(CN(C)C(=O)c2cccc(Cn3cccn3)c2)cn1,18.5%
5,Cc1nc(CN(C)C2CCCN(c3cccnn3)C2)oc1C (configuration not stated),-21.8%
6,Cc1noc(CN2CCN(CCO)CC2)n1,-14.9%
7,COc1ncccc1C(=O)N1CCc2c(ncnc2N2CCOCC2)C1,-102%
8,c1cc(COc2ccc(CNC3CCc4ncnn4C3)cc2)ccn1 (configuration not stated),-1.76%
9,Cc1cc(C)nc(C2CCCN2c2ccnc(C)n2)n1 (configuration not stated),7.52%
10,CS(=O)(=O)NCCC(=O)N1CCN(S(=O)(=O)c2ccc(Br)cc2)CC1,11.8%
11,Cc1nc(O)c2c(n1)CCN(Cc1cc(C)sc1C)CC2,60.1%
12,CCO[C@@H]1CO[C@@]2(CCCN(C(=O)COc3ccccc3OC)C2)C1,15.8%
13,CC(=O)N1CCN(C(=O)CN2CCCC2c2c(C)nn(C)c2C)CC1 (configuration not stated),50.1%
14,CCN(C(=O)c1nc2c(s1)CCCN2S(C)(=O)=O)C(C)C,4.68%
15,COc1ccc(C(O)CNC(=O)NCCc2csc(C)n2)cc1 (configuration not stated),44.1%
16,Cc1nc(Cn2c3c(ccc2=O)CCN(CC2CCC2)CC3)cs1,-18.5%
17,CC(=O)NCCNC(=O)Nc1cc(C(C)(C)C)sc1C#N,42.7%
18,CNC(=O)[C@@H]1C[C@@H](N)CN1c1nnc(-c2ccccc2)s1,74.9%
19,Cc1nc(C2CCCN(C(=O)c3ccc(OCC4CC4)nc3)C2)no1 (configuration not stated),8.64%
20,CC(C(=O)NCC(F)(F)F)N1CCC(N2CCN(C)C2=O)CC1 (configuration not stated),35.9%
21,CC(C)c1nn(C)c(N(C)C)c1CNC1CCCCNC1=O (configuration not stated),-4.13%
22,CN(Cc1noc(C2CC2)n1)C1CCN(Cc2nnc(C3CC3)o2)C1 (configuration not stated),51.6%
23,Cc1cc(C(=O)N2CCC[C@]3(C[C@H](OCC4CC4)CO3)C2)no1,17.1%

row,Structure (SMILES),INHIBITION
1,Cc1cnn(CC2CCCN2CC(=O)Nc2cc(C)on2)c1 (configuration not stated),-23.9%
2,Cc1cncc(C(=O)N2CCN(c3cnn(C)c(=O)c3)CC2)c1,-5.52%
3,Cc1cc(C)c(S(N)(=O)=O)cc1C(=O)NCC1Cc2ccccc2O1 (configuration not stated),-9.82%
4,COC1CCN(c2ccc(NC(=O)C3CC3)cc2C(F)(F)F)CC1,95.8%
5,CCN(C)C[C@@H]1CN(S(=O)(=O)c2cccc(Cl)c2)C[C@@H]1CO,57.6%
6,Cc1occc1C(=O)NCCOc1ccc(C(F)(F)F)cn1,27.7%
7,CCOC(C)c1nccn1CC(=O)Nc1cc(C)on1 (configuration not stated),15.4%
8,Cc1nc(C2CCCN2CCCS(=O)(=O)c2ccccc2)no1 (configuration not stated),3.603%
9,Cc1cccc(=O)n1CCC(=O)N(C)Cc1cccc2ncccc12,33.1%
10,O=c1[nH][nH]cc1-c1ccnc(NCCc2cccc(O)c2)n1,63.4%
11,O=C(c1ccc2c(c1)CCC2)N1CCC(c2n[nH]c(C3CC3)n2)CC1,-19.6%
12,Cn1c(CN2CCOCC2)cc(=O)c(O)c1CN1CCCC1,6.12%
13,O=C(O)c1cc2c(nc1-c1ccsc1)CCN(C1CCOC1)CC2 (configuration not stated),11.3%
14,Cc1ccc(C)c(N2CCN(CC3(O)CCNC3)CC2)c1 (configuration not stated),50.5%
15,COCc1nc(C(=O)NS(=O)(=O)c2cc(Br)ccc2C)cs1,8.55%
16,O=C(NCc1ccnc(OCC2CC2)c1)C1Cc2ccccc2O1 (configuration not stated),-39.6%
17,O=C(c1ccnc(-n2cnnc2)c1)N1CCCC2(CCNC2)C1 (configuration not stated),56.5%
18,Cc1cc(C(=O)NCc2ccnc(N3CCN(C)CC3)c2)no1,17.34%
19,CN1C(=O)CC(C(=O)O)C12CCN(c1ccc3c(n1)CCCC3)CC2 (configuration not stated),-11.7%
20,CCc1n[nH]c(C2CN(C(=O)CCOCC(F)(F)F)CCO2)n1 (configuration not stated),1.45%
21,Cc1ccc(CNCC2Cn3nnc(-c4cccc(F)c4)c3CO2)o1 (configuration not stated),18.2%
